Screening results from PubChem.
Hits are enriched below; roughly 2% of the tested compounds scored in any of these assays.
S1P4 antagonist: S1P4 receptor antagonists, primary screen, cell-based; inhibition, % at 4.98 µM; S1P4-expressing cells, antagonist mode, reporter read-out; 0.26% of 220,000 active; in the data active = inhibition above about 29%;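 also: 0% = wells stimulated with agonist and 100% = vehicle wells without agonist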
S1P3 antagonist: S1P3 receptor antagonists, primary screen, cell-based; CHO S1P3 NFAT-BLA reporter, FRET fluorescence, antagonist mode; inhibition, % at 4.98 µM; 0.27% of 170,000 active; AID 485, 2006;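 active = inhibition above the plate cutoff, the mean inhibition of test wells on that plate plus 3 SD, cut at about 28% in these data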;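 also: cells challenged with S1P at its EC80 of 0.8 µM; blue over green emission ratio from cleaved BLA substrate after 4 h stimulation; 0% = S1P-stimulated wells and 100% = unstimulated DMSO-only wells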
PGE2 EP2 inh: human EP2 receptor antagonists, primary screen, TR-FRET cAMP, C6 glioma cells | C6 glioma cells expressing human EP2; cells stimulated with saturating PGE2 | Prostaglandin E2 receptor EP2 subtype (Homo sapiens), P43116 | 0.52% of 260,000 active | AID 1422, 2008 | inhibition, % at 25 µM;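 active = percent inhibition above 40 after rounding to a whole number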;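 also: rat C6 glioma host cells with rolipram phosphodiesterase inhibitor present; the protocol text gives 20 µM as final concentration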
Target sequence (P43116 whole entry, looked up): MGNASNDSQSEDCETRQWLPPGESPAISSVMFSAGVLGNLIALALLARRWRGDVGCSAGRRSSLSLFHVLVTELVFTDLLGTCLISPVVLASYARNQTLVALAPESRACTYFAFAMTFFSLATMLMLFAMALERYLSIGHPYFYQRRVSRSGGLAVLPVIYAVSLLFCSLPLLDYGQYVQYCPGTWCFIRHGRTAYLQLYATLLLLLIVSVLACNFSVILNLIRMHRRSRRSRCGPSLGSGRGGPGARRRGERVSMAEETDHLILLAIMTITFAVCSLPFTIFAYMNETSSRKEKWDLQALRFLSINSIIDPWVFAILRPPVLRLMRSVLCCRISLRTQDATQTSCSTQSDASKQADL
EP2 modulator: EP2 receptor modulators, cAMP readout, primary screen, cell-based, HTRF cAMP, PGE2 stimulation | Prostaglandin E2 receptor EP2 subtype (Homo sapiens), P43116 | EP2-expressing cells, cAMP HTRF FRET, PGE2 co-stimulation | induction, % at 25 µM | 0.83% of 260,000 active | AID 940, 2007;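 active = compounds whose cAMP rise, as percent of the full-agonist control response, exceeds 60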;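 also: rat C6 glioma line stably carrying human EP2 under a CMV promoter; the protocol text gives 20 µM as final concentration; 100% = response of wells given 1 µM PGE2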
S1P4 ag: S1P4 receptor agonists, primary screen, cell-based | activation, % at 4.98 µM | Sphingosine 1-phosphate receptor 4 (Homo sapiens), O95977 | S1P4-expressing cell line, agonist reporter assay | AID 1509, 2009 | 0.35% of 220,000 active; in the data active = activation above about 11%;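 also: 0% = DMSO vehicle and 100% = reference agonist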
* marks the source's active call; other numbers are inactive results; . = not tested or not shown; ! = not active in a repeat.

SMILES	S1P4 antagonist	S1P3 antagonist	PGE2 EP2 inh	EP2 modulator	S1P4 ag
CCc1ccc2[nH]c(=O)c(CN(CCO)C(=S)Nc3ccccc3C(=O)OC)cc2c1	.	.	12.8	-4.3	.
COc1ccc2nc3sc(C(=O)NCc4cccs4)c(N)c3cc2c1	-1.4	54.0*	18.4	-7.2	0.1
CC(C)COCC(O)CC(Cc1ccccc1)C(=O)NN (centres undefined)	-4.1	-13.0	4.5	14.5	2.0
CCc1nn(CC(=O)N(Cc2ccccn2)C2CC2)c(=O)c2cc3sccc3n12	.	.	.	-77.6	.
CC(C)CCNC(=S)NC1CCCC1	-7.0	.	2.8	0.0	1.6
CC1(C)Cc2c(sc3c2c(=O)n(Cc2ccccc2)c2nncn32)CO1	.	-51.7	.	.	.
O=C(Nc1nc(-c2ccccc2)cs1)C1CCCCN1S(=O)(=O)c1ccccc1 (centres undefined)	-0.8	97.7*	10.7	-7.3	-0.2
N#C/C(=C\c1ccc([N+](=O)[O-])o1)c1nc2ccccc2[nH]1	14.1	-9.3	69.0*	-11.0	-0.5
c1ccc(Cn2c(-c3ccco3)nc3nc4ccccc4nc32)cc1	-19.9	-0.3	17.0	61.8*	0.4
O=C(CCCOc1ccc(Cl)cc1Cl)N1CCCc2ccccc21	0.8	.	11.6	21.8	0.6
O=C(Nc1nc(-c2ccccc2)cs1)C1CCCCN1S(=O)(=O)c1ccc(Cl)cc1 (centres undefined)	-14.1	.	12.6	-43.9	-1.1
Clc1ccc(CN2CCCCCCC2)cc1	6.2	10.9	7.0	19.6	-0.9
O=C(Cn1ncc2c1-c1ccccc1OC2)N1CCN(Cc2ccccc2)CC1	9.3	3.9	10.1	-51.9	0.3
CN(C)Cc1cc(C(C)(C)C)cc(CN(C)C)c1O	.	.	18.4	9.3	.
COCCn1c(SCC(=O)Nc2cccc(Cl)c2C)nnc1C(C)C	.	.	6.5	-10.8	.
COc1ccc(C(=O)NC(=S)Nc2ccc(S(=O)(=O)Nc3nccs3)cc2)cc1OC	.	.	43.4*	-137.8	.
COc1ccc(CC(=O)N2C3CCC2CC(O)(c2ccco2)C3)cc1 (centres undefined)	.	.	.	1.9	.
CCOC(=O)Cn1nnnc1CN(Cc1ccccc1)Cc1cc2c(C)cc(C)cc2[nH]c1=O	.	.	14.9	65.0*	.
Cc1ccc2nc(/C(C#N)=C\c3ccc(N4CCOCC4)o3)[nH]c2c1	-13.3	.	21.9	-43.6	1.6
Cc1cc(CN2CCCCC2)c(O)c(CN2CCCCC2)c1	.	.	58.7*	30.9	.
Nc1c(C(=O)OCC2CCCO2)c2nc3ccccc3nc2n1-c1ccc2c(c1)OCCO2 (centres undefined)	9.6	-3.3	79.5*	-44.5	-1.3
CS(=O)(=O)Nc1ccc(Cc2ccc(NS(C)(=O)=O)cc2)cc1	-13.3	-21.8	4.9	2.6	-1.4
CN(C)CCCc1c2ccccc2nc2ccc(Cl)cc12	.	.	57.5*	2.3	.
CCCCCn1c(-c2ccco2)nc2nc3ccccc3nc21	-6.8	-0.1	.	56.4	0.9
CN(C)Cc1cc(C(C)(C)C)ccc1-c1ccc(C(C)(C)C)cc1CN(C)C	.	.	50.4*	7.0	.
SMILES	S1P4 antagonist	S1P3 antagonist	PGE2 EP2 inh	EP2 modulator	S1P4 ag
c1ccc(CN2CCCN(c3nc4c(c5nncn35)CCCC4)CC2)cc1	.	.	5.2	-5.5	.
COc1ccccc1NC(=S)N1CCC(NC(=O)C(C)(C)C)CC1	.	.	9.1	-18.6	.
COc1cc(CNCCc2ccc(S(N)(=O)=O)cc2)ccc1OCc1ccc(Cl)cc1	-5.4	.	20.7	-58.7	1.7
C=C(C)CSc1nc2c(c(=O)n(C)c(=O)n2C)n1Cc1ccc(Cl)cc1	.	.	7.2	61.2*	.
CCC(=O)N1N=C(c2ccccc2)CC1c1ccc([N+](=O)[O-])cc1 (centres undefined)	-12.1	6.7	12.4	48.4	0.0
CCOc1cc(-c2cc(-c3ccc(Br)cc3)nc(N)c2C#N)ccc1O	.	.	11.4	-56.7	.
CCc1nn(CC(=O)N2CCC(C)CC2)c(=O)c2cc3sc(C)cc3n12	.	.	.	-27.9	.
Cc1cccc(N(C(=O)c2csnn2)C(C(=O)NC(C)(C)C)c2ccco2)c1 (centres undefined)	.	.	9.5	-3.4	.
COc1ccc2c(-c3ccccc3)cc(SC(C)C(N)=O)nc2c1 (centres undefined)	2.8	-2.7	12.5	62.2*	-0.2
CC1CCCCN1CCNC(=O)C1CCN(S(=O)(=O)N2CCCCC2)CC1 (centres undefined)	4.6	-4.4	120.4*	17.1	0.5
Cc1ccc(C(=O)C2=C(O)C(=O)N(Cc3ccccc3)C2c2cccnc2)o1 (centres undefined)	-4.2	-6.1	17.2	61.3*	-0.5
CN(C)Cc1cc(C(F)(F)F)ccc1C(O)(c1ccccc1)c1ccccc1	.	.	46.1*	-17.9	.
Cc1nc2ccccn2c(=O)c1CCN1CCC(C(=O)c2ccc(F)cc2)CC1	-1.4	-10.1	10.0	-14.0	81.1*
Cc1cccc(N2CCN(c3nc4ccccc4n4cnnc34)CC2)c1C	-12.3	-11.8	10.5	62.6*	-0.6
O=S1(=O)c2ccccc2N=NN1Cc1ccc(Cl)c(Cl)c1	15.8	.	45.1*	-36.2	-2.6
O=C(CN1CCC(O)(c2ccccn2)CC1)N(C1CCCCC1)C1CCCCC1	.	.	.	5.9	.
Cn1cc(/C(Cc2ccccc2)=N\O)c2ccccc21	-8.5	26.4	5.2	63.7*	-0.4
COc1ccc2nc3cc(Cl)ccc3c(C#N)c2c1	6.3	-15.1	3.9	-1.4	-1.5
CCn1c2ccccc2n2c(=O)n(CC(=O)N3CCNC(=O)C3(C)C)nc12	.	.	.	-11.6	.
CC(Nc1nc(-c2ccccc2O)nc2ccccc12)c1ccccc1 (centres undefined)	2.1	-0.9	5.7	69.9*	1.5
Cc1ccc(C(=O)N2C(=O)C(c3ccccc3)Oc3ccccc32)cc1 (centres undefined)	-38.6	17.7	9.8	87.2*	2.1
C=CCNC(=O)c1c(NC(=O)c2ccc(OC)c(OC)c2)sc2c1CCCC2	.	.	7.3	66.3*	.
CCc1nc(SCC(=O)NC)c2c3c(sc2n1)CC(C)CC3 (centres undefined)	.	.	5.2	18.1	.
COc1ccc(NC(=O)Cn2cc(C(=O)C(C)(C)C)c3ccccc32)cc1	.	.	12.8	-50.8	.
CCc1ccc(NC(=O)c2cc(-c3ccco3)on2)cc1	-3.1	58.6*	6.3	37.2	1.2
SMILES	S1P4 antagonist	S1P3 antagonist	PGE2 EP2 inh	EP2 modulator	S1P4 ag
Cc1ccc2cc(CN(Cc3ccc(F)cc3)Cc3nnnn3C3CCCC3)c(=O)[nH]c2c1	3.8	5.6	3.5	57.5	-0.9
COc1cccc(OCc2cc(/C=N/Nc3ccc(C(=O)O)cc3)ccc2OC)c1	20.7	-3.8	9.3	62.1*	0.1
CCOC(=O)c1c(-c2ccccc2)oc2ccc(OCC)cc12	8.6	2.5	10.4	44.6	-0.6
Cc1ccc2nc(/C(C#N)=C\c3ccc([N+](=O)[O-])o3)[nH]c2c1	9.5	.	64.4*	-39.6	1.2
COc1ccccc1C1(NC(=O)C2CC(=O)N(Cc3ccccc3)C2)CCCC1 (centres undefined)	.	.	5.6	-12.5	.
Cc1ccc2nc(N3C(=O)C(O)=C(C(=O)c4ccco4)C3c3cccs3)sc2c1 (centres undefined)	-11.8	.	75.4*!	31.2	2.1
COc1ccc(-c2cccc(CN(CCN3CCOCC3)Cc3cccnc3)c2)cc1	.	.	2.2	-63.0	.
